{"source": "PubChem BioAssay AID493247", "about": "(Broad Institute, 2011)", "note": "Measured potencies and affinities stand elsewhere. Results filed as inconclusive are left out. Values without a mark were called inactive.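 How the source made its calls: active means falling luminescence with a fitted half-effect concentration at most ten times the top dose in every repeat; inconclusive means repeats disagree, poor fit, or flat moderate signal drop; inactive means the rest.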"}
{"test": "cytotoxicity in NIH/3T3 mouse fibroblasts, dose response, cytotoxicity control, cell-based, mouse embryonic fibroblasts, dry powder, set 2 (AID 493247)", "settings": "NIH/3T3 cytotoxicity, CellTiter-Glo ATP luminescence, 90 h; series mostly up to 19.5 µM; activity change, negative = cytotoxic: at the top concentration", "units": {"activity change, negative = cytotoxic": "%"}}
{"smiles": "CCNC(=O)C1(C)CCCN(C(=O)Cc2ccc(OC)c(OC)c2)C1", "note": "(stereo unspecified)", "activity change, negative = cytotoxic": -10.4}
{"smiles": "COc1ccc(CCNC(=O)C2CCCCC2)cc1OC", "activity change, negative = cytotoxic": 12.5}
{"smiles": "COc1cc(CN2CCC(C(=O)NC(C)c3ccc(OC)c(OC)c3)CC2)cc(OC)c1", "note": "(stereo unspecified)", "activity change, negative = cytotoxic": -5.63}
{"smiles": "CCCNC(=O)C1(C)CCN(C(=O)Cc2ccc(OC)c(OC)c2)C1", "note": "(stereo unspecified)", "activity change, negative = cytotoxic": 3.33}
{"smiles": "CCCNC(=O)C1(C)CCCN(C(=O)Cc2ccc(OC)c(OC)c2)C1", "note": "(stereo unspecified)", "activity change, negative = cytotoxic": 3.6}
{"smiles": "COc1ccc(CN2CCCC(C(=O)N3CCCC3)C2)c(OC)c1OC", "note": "(stereo unspecified)", "activity change, negative = cytotoxic": 3.82}
{"smiles": "O=C(CNC(=O)c1ccco1)N/N=C/c1ccc([N+](=O)[O-])o1", "activity change, negative = cytotoxic": 2.12}
{"smiles": "COc1cc2c(cc1OC)C(C)N(CCC(N)=O)CC2", "note": "(stereo unspecified)", "activity change, negative = cytotoxic": 2.04}
{"smiles": "CCNC(=O)C1(C)CCN(C(=O)c2ccc(OC)c(OC)c2)C1", "note": "(stereo unspecified)", "activity change, negative = cytotoxic": 8.84}
{"smiles": "COCCNC(=O)C1(C)CCCN(C(=O)c2cc(OC)c(OC)c(OC)c2)C1", "note": "(stereo unspecified)", "activity change, negative = cytotoxic": -5.22}
{"smiles": "CCCNC(=O)C1(C)CCCN(C(=O)c2ccc(OC(F)F)cc2)C1", "note": "(stereo unspecified)", "activity change, negative = cytotoxic": -13.5}
{"smiles": "CN(Cc1ccccc1)C(=O)C1CCCN(Cc2ccccc2)C1", "note": "(stereo unspecified)", "activity change, negative = cytotoxic": -26.8}
{"smiles": "COc1ccc(CCN2CC(C(=O)NCc3ccc(F)cc3)CC2=O)cc1OC", "note": "(stereo unspecified)", "activity change, negative = cytotoxic": 11.9}
{"smiles": "CCNC(=O)C1CCCN(C(=O)c2cc(OC)c(OC)c(OC)c2)CC1", "note": "(stereo unspecified)", "activity change, negative = cytotoxic": 3.32}
{"smiles": "COc1ccc(CCN(C)C(=O)C2CCCN(Cc3ccccc3C)C2)cc1OC", "note": "(stereo unspecified)", "activity change, negative = cytotoxic": 3.81}
{"smiles": "CCNC(=O)C1(C)CCCN(Cc2cccc(Oc3ccccc3)c2)C1", "note": "(stereo unspecified)", "activity change, negative = cytotoxic": -2.58}
